Growth data for 8 molecules are collected here from PubChem BioAssay (NCI).

Molecules are shown by their SMILES. About 83,000 compounds went through this panel and 20% of them were active in at least one assay; those are over-represented in the sample as a whole.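 A percent growth of 40 corresponds to 60% growth inhibition; 0 means no net growth; -100 means all cells died. Active threshold: below 10.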 Values without a mark were called inactive. Active and inactive are the calls of the source.

Test systems include NCI-H23 lung; NCI-H226 lung; NCI-H322M lung; HOP-62 NSCLC; NCI-H460 lung; HOP-92 NSCLC; NCI-H522 lung; A549/ATCC NSCLC; 786-0 renal; COLO 205 colon; DU-145 prostate; K-562 leukemia; MALME-3M melanoma; MDA-MB-231 breast; RXF 393 renal; SF-268 CNS; SF-295 CNS; SF-539 CNS; UACC-257 melanoma; M14 melanoma.
Experiment in all cases: NCI-60 one-dose screen, 48 h (100 = growth as untreated, 0 = no growth, -100 = all killed)
Details in all cases: 10 µM unless noted

As for `Nc1cc(-c2ccc(Cl)cc2)nn1-c1nc(-c2ccc(Br)cc2)cs1`, the growth was 100% in the experiment with NCI-H23 lung; 96.3% in the experiment on NCI-H226 lung; 93.3% in the experiment with NCI-H322M lung; 97.9% in the experiment with HOP-62 NSCLC; 105% with NCI-H460 lung; 90% in the experiment with HOP-92 NSCLC. For the same molecule, the growth in the experiment on NCI-H522 lung was 84.2%; with A549/ATCC NSCLC, 88.1%; with 786-0 renal, 93.6%; in the experiment on COLO 205 colon, 100%; with DU-145 prostate, 108%; with K-562 leukemia, 105%. In addition, the growth in the experiment with MALME-3M melanoma was 86.7%; with MDA-MB-231 breast, 97.3%; with RXF 393 renal, 103%; in the experiment with SF-268 CNS it was 106%; with SF-295 CNS, 96.6%; in the experiment on SF-539 CNS it was 97.9%. Moreover, the growth with UACC-257 melanoma was 92.1%; in the experiment on M14 melanoma, 96.1%.

Take `O=c1c2cccc3c(N4CCOCC4)ccc(c32)c2nc3ccccc3n12`: the growth in the experiment with NCI-H23 lung was 76.9%; in the experiment with NCI-H226 lung it was 91%; in the experiment with NCI-H322M lung it was 89.1%; in the experiment on HOP-62 NSCLC, 86.4%; in the experiment with NCI-H460 lung it was 88.4%; with HOP-92 NSCLC it was 59.2%. The growth is 80.5% with NCI-H522 lung; 92.7% in the experiment on A549/ATCC NSCLC; 97.5% with 786-0 renal; 87.6% in the experiment with COLO 205 colon; 109% with DU-145 prostate; 80% in the experiment on K-562 leukemia. In addition, the growth was 97.7% in the experiment on MALME-3M melanoma; 82% in the experiment with MDA-MB-231 breast; 131% in the experiment on RXF 393 renal; 109% with SF-268 CNS; 86.3% with SF-295 CNS; 90.5% with SF-539 CNS. The growth with UACC-257 melanoma was 96.2%; in the experiment on M14 melanoma, 104%.

As to `CN1CCN(CC(=O)N(C)c2ccc(N=C(c3ccccc3)c3c(O)[nH]c4ccc([N+](=O)[O-])cc34)cc2)CC1`, the growth was 80.4% in the experiment on NCI-H23 lung; 61.9% in the experiment on NCI-H226 lung; 82.4% in the experiment on NCI-H322M lung; 85.1% with HOP-62 NSCLC; 54.5% in the experiment with NCI-H460 lung; 87.9% in the experiment on HOP-92 NSCLC. Further, the growth was 86.8% in the experiment with NCI-H522 lung; 46.7% in the experiment with A549/ATCC NSCLC; 44.3% with 786-0 renal; 28.6% in the experiment on COLO 205 colon; 51.3% in the experiment with DU-145 prostate; 5.2% (active) in the experiment with K-562 leukemia. Moreover, the growth in the experiment on MALME-3M melanoma is 84%; with MDA-MB-231 breast it was 63.5%; with RXF 393 renal, 28.2%; in the experiment with SF-268 CNS, 74.3%; in the experiment with SF-295 CNS it was 53.9%; in the experiment on SF-539 CNS, 36.1%. The growth in the experiment on UACC-257 melanoma was 103%; with M14 melanoma, 36.3%.

Take `C=C1C(=O)O[C@H]2[C@H]1CC/C(COC(=O)NCc1ccc(Cn3c(=O)sn(CCCC)c3=O)cc1)=C\CC[C@@]1(C)O[C@@H]21`: the growth with NCI-H23 lung was 80.8%; in the experiment on NCI-H226 lung, 78.5%; in the experiment on NCI-H322M lung, 105%; in the experiment with HOP-62 NSCLC, 91.6%; in the experiment with NCI-H460 lung, 95.4%; in the experiment with HOP-92 NSCLC it was -6.79% (active). The growth is -55.8% (active) in the experiment with NCI-H522 lung; 93.5% with A549/ATCC NSCLC; 41.8% with 786-0 renal; -25% (active) in the experiment with COLO 205 colon; 20.2% in the experiment with DU-145 prostate; 0.885% (active) in the experiment with K-562 leukemia. For the same molecule, the growth in the experiment with MALME-3M melanoma is -24.1% (active); with MDA-MB-231 breast, 38.4%; with RXF 393 renal, 33.5%; with SF-268 CNS, 82.4%; with SF-295 CNS, 101%; in the experiment with SF-539 CNS, 59.6%. The growth in the experiment with UACC-257 melanoma was 50.8%; with M14 melanoma, 6.26% (active).

Take `CCCc1cc(CCC)n2nc(N)nc2n1`: the growth was 103% with NCI-H23 lung; 94.8% with NCI-H226 lung; 97.9% with NCI-H322M lung; 97.5% with HOP-62 NSCLC; 110% with NCI-H460 lung; 106% in the experiment with HOP-92 NSCLC. Moreover, the growth was 109% with NCI-H522 lung; 112% with A549/ATCC NSCLC; 97.1% in the experiment with 786-0 renal; 103% in the experiment with COLO 205 colon; 117% in the experiment on DU-145 prostate; 121% in the experiment with K-562 leukemia. Besides, the growth with MALME-3M melanoma was 116%; in the experiment with MDA-MB-231 breast, 125%; in the experiment with RXF 393 renal, 102%; with SF-268 CNS, 110%; in the experiment on SF-295 CNS it was 96.4%; in the experiment on SF-539 CNS, 112%. Further, the growth with UACC-257 melanoma was 118%; in the experiment with M14 melanoma, 111%.

In the case of `O=C(O)c1nn(-c2ccc(Cl)cc2)nc1N1CCCC1`, the growth was 91% with NCI-H23 lung; 90.8% with NCI-H226 lung; 97.7% with NCI-H322M lung; 97.5% with HOP-62 NSCLC; 101% in the experiment with NCI-H460 lung; 77.1% in the experiment with HOP-92 NSCLC. Further, the growth was 89.3% in the experiment on NCI-H522 lung; 101% in the experiment on A549/ATCC NSCLC; 100% with 786-0 renal; 111% with COLO 205 colon; 91.3% with DU-145 prostate; 87.2% in the experiment with K-562 leukemia. The growth with MALME-3M melanoma was 90%; in the experiment on MDA-MB-231 breast, 101%; in the experiment on RXF 393 renal, 85.4%; in the experiment with SF-268 CNS, 98.3%; in the experiment with SF-295 CNS it was 90.5%; with SF-539 CNS it was 96.1%. The growth in the experiment on UACC-257 melanoma is 94.7%; in the experiment with M14 melanoma, 96.7%.

Turning to `CC1(C)CCC[C@]23C(=O)O[C@](O)(C(=O)C4=C[C@@](C)(/C=C/CCCc5ccc6ccc7cccc8ccc5c6c78)CC[C@@]42O)[C@@H]13`, the growth was -60.6% (active) in the experiment with NCI-H23 lung; -69.5% (active) with NCI-H226 lung; -98.6% (active) in the experiment with NCI-H322M lung; -66.1% (active) with HOP-62 NSCLC; -74.5% (active) with NCI-H460 lung; -83.9% (active) with HOP-92 NSCLC. Besides, the growth with NCI-H522 lung is -62.6% (active); with A549/ATCC NSCLC, -70.5% (active); in the experiment on 786-0 renal it was -79.3% (active); in the experiment with COLO 205 colon, -72.4% (active); in the experiment on DU-145 prostate, -85.7% (active); in the experiment with K-562 leukemia, 5.77% (active). The growth was -93.6% (active) in the experiment with MALME-3M melanoma; -69.9% (active) with MDA-MB-231 breast; -86.2% (active) in the experiment with RXF 393 renal; -45.3% (active) in the experiment with SF-268 CNS; -76.7% (active) in the experiment with SF-295 CNS; -96.6% (active) in the experiment on SF-539 CNS. Moreover, the growth was -68.7% (active) in the experiment on UACC-257 melanoma and -62% (active) with M14 melanoma.

As for `COc1cccc(C2C3=C(COC3=O)N(CCO)c3cc4c(cc32)OCCO4)c1` (stereo not given), the growth is 12.5% in the experiment with NCI-H23 lung; 38.3% in the experiment with NCI-H226 lung; 39% with NCI-H322M lung; 23.4% in the experiment with HOP-62 NSCLC; 5.46% (active) with NCI-H460 lung; 27.6% in the experiment on HOP-92 NSCLC. Besides, the growth with NCI-H522 lung was -14.6% (active); with A549/ATCC NSCLC, 24.6%; in the experiment with 786-0 renal, 19.3%; with COLO 205 colon, -68% (active); in the experiment on DU-145 prostate it was -38.9% (active); in the experiment on K-562 leukemia, 6.5% (active). Moreover, the growth in the experiment with MALME-3M melanoma is 69.6%; in the experiment with MDA-MB-231 breast, 8.33% (active); in the experiment with RXF 393 renal, 11.2%; in the experiment on SF-268 CNS, 23.8%; in the experiment on SF-295 CNS, -5.81% (active); in the experiment with SF-539 CNS it was -23.1% (active). For the same molecule, the growth was 53.6% with UACC-257 melanoma and -11.7% (active) in the experiment on M14 melanoma.
